Source: PubChem BioAssay
Hits are enriched below; roughly 3.5% of the tested compounds scored in any of these assays.
TROY signal inh: TROY signaling inhibition; Q293 LMP1-TROYcd NF-kB luciferase reporter, 4 h; inhibition, % at 10 µM; 0.98% of 360,000 active; AID 1347056;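 active = compounds whose plate-normalised and pattern-corrected inhibition of the luciferase reporter signal at the single screening dose is 50% or more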
PPC-1+TRAIL kill: PPC-1 cancer cell killing with TRAIL present; PPC-1 cells + TRAIL, ATPLite viability luminescence; cell killing (% activity), % at 4 µM or 5 µM; 0.41% of 220,000 active; AID 1443;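 active = cell killing above 50% in the first pass at 4 µM, then a duplicate retest at 5 µM averaging 50% or more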
C8 TRAIL sens: caspase-8 TRAIL sensitization. NB7+C8 cells + TRAIL, ATPlite viability luminescence. inhibition (viability loss, TRAIL sensitization), % at 10 µM. 1% of 360,000 active. AID 624354;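 active = compounds causing at least 50% loss of cell viability in the single-dose screen, relative to plate controls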
HSP90 inh: HSP90 refolding inhibition in rabbit reticulocyte lysate; luciferase refolding luminescence, 3 h; inhibition, % at 5.6 µM; 0.91% of 290,000 active; AID 1789;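 active = inhibition above the screen-wide mean plus 3 SD, computed separately per campaign, cut at about 16% in these data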;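 also: inhibitors lower the luminescence because luciferase stays unfolded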
Platelet DG rel: modulates dense granule release in human platelets; human platelet-rich plasma, SFLLRN dense granule ATP release, luminescence; inhibition, %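 (compounds screened at 7.5 µM in platelet-rich plasma)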; 0.22% of 300,000 active; AID 1663;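 active = mean replicate score, as percent of positive control, at or above 50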
TWEAK-Fn14 inh: inhibitors of TWEAK-Fn14 interaction signaling | TWEAK-stimulated Fn14 reporter cells, luciferase luminescence, 8 h | 2% of 360,000 active | inhibition, % at 10 µM; in the data active = inhibition above about 50%
Each line names hits and unclear results; the compound was inactive in the other large screens.

COC(=O)[C@H](CCSC)NC(=O)Cn1cnc2c(SC)nc(N)nc21	none (no result: PPC-1+TRAIL kill, HSP90 inh, Platelet DG rel)
COc1cc(C(=O)OCC(=O)c2c[nH]c3ccccc23)ccc1OCC(=O)N1CCOCC1	none
CCOc1ccccc1N(C(=O)c1snc(C(N)=O)c1N)C(C(=O)NCc1ccccc1)c1ccc(O)cc1 (centres undefined)	TWEAK-Fn14 inh 86 (no result: PPC-1+TRAIL kill)
CC1(C)C(=O)Nc2ccccc2N1C(=O)COC(=O)c1cccnc1	none (no result: PPC-1+TRAIL kill, HSP90 inh, Platelet DG rel)
CN(Cc1ccccc1)C(=O)CN1C(=O)c2ccccc2S1(=O)=O	none (no result: PPC-1+TRAIL kill)
Cc1ccc(C)c(-c2cc(C(=O)Nc3nccs3)c3ccccc3n2)c1	TWEAK-Fn14 inh 62.5
CC1CCCCN1C(=O)CCn1c(=O)oc2ccccc21 (centres undefined)	none (no result: PPC-1+TRAIL kill)
C=CCNC(=O)c1ccc2c3n(nc2c1)-c1ccc(Cl)cc1CO3	none (no result: PPC-1+TRAIL kill, HSP90 inh)
Cc1ccccc1-c1cc(C(=O)Nc2sc(C(=O)OC(C)C)c(C)c2C#N)c2ccccc2n1	TROY signal inh 58.1, TWEAK-Fn14 inh 62.0
CC(C)COC(=O)c1ccc2c(c1O)C(=O)c1ccccc1C2=O	C8 TRAIL sens 57, TWEAK-Fn14 inh 71
O=C(/C=C/Nc1ccc(F)cc1)c1cccs1	C8 TRAIL sens 61.4 (no result: PPC-1+TRAIL kill)
CC(=O)[C@@]1(O)Cc2c(O)c3c(c(O)c2[C@H](O[C@H]2C[C@H](N)[C@H](O)[C@H](C)O2)C1)C(=O)c1ccccc1C3=O	TROY signal inh 66, C8 TRAIL sens 82, TWEAK-Fn14 inh 95 (no result: PPC-1+TRAIL kill, HSP90 inh, Platelet DG rel)
Oc1ccc(-c2cn3ccccc3n2)cc1	C8 TRAIL sens 63
CC(C)CCn1c(SCC(=O)N2CC(=O)Nc3ccccc32)nc2scc(-c3cccs3)c2c1=O	none
CC1(C)CCN2CCC(C)(C)c3c(O)ccc1c32	TWEAK-Fn14 inh 64 (no result: PPC-1+TRAIL kill)
O=C(CSc1ncccc1-c1nc2ccccc2[nH]1)N1CCN(c2ccccc2F)CC1	TROY signal inh 57, TWEAK-Fn14 inh 71
COC(=O)C(C(=O)OC)C1CCCCC1NS(=O)(=O)c1ccc(C)cc1 (centres undefined)	none (no result: TROY signal inh, PPC-1+TRAIL kill, HSP90 inh, Platelet DG rel, TWEAK-Fn14 inh)
CCOc1ccc(OCCC(=O)Nc2ccccc2C(=O)NC2CC2)cc1	none (no result: PPC-1+TRAIL kill, HSP90 inh, Platelet DG rel)
CSc1nnnn1-c1ccc(Cl)cc1	none
O=C(Nc1ccccc1)Nc1ncc([N+](=O)[O-])s1	C8 TRAIL sens 54.8, TWEAK-Fn14 inh 80.7
Cc1cccc(Nc2nnc(SCC(=O)NC(=O)CN3CCCC3=O)s2)c1	none (no result: PPC-1+TRAIL kill, HSP90 inh, Platelet DG rel)
COc1ccc(C(=O)N2CCN(S(=O)(=O)c3ccc(Cl)cc3)CC2)cc1S(=O)(=O)N1CCOCC1	none (no result: PPC-1+TRAIL kill, HSP90 inh, Platelet DG rel)
Cc1ccccc1NC(=O)C1CCN(C(=O)N2CCOc3ccccc32)CC1	none (no result: PPC-1+TRAIL kill)
Cc1ccc2oc(C(Cl)(Cl)Cl)cc(=O)c2c1	TWEAK-Fn14 inh 64
COc1cc(/C=N/O)ccc1Oc1cnccn1	none (no result: PPC-1+TRAIL kill)
CC(C)(C)n1nc(-c2ccc(Cl)cc2)c2c(N)ncnc21	Platelet DG rel 72
COc1cc(NC(=O)Cn2ncc(Cl)c(Cl)c2=O)c(C)cc1[N+](=O)[O-]	TROY signal inh 68.4, C8 TRAIL sens 93.5, TWEAK-Fn14 inh 98.2
C/C(Cn1nnc([N+](=O)[O-])n1)=N\NC(=O)c1ccc(O)cc1	C8 TRAIL sens 57
Cc1ccc(C(=O)Nc2ccccc2C(=O)NC(Cc2ccccc2)C(=O)O)cc1 (centres undefined)	none
CCOC(=O)Cc1csc(NC(=O)CSc2ncnc3c2cnn3-c2ccc(OC)cc2)n1	TWEAK-Fn14 inh 61
Cc1cc(/C=C2\SC(=S)N(C)C2=O)c(C)n1-c1cccc(O)c1	TWEAK-Fn14 inh 92
Cc1cccn2c(=O)c3cc(C(=O)N4c5ccccc5CC4C)n(C)c3nc12 (centres undefined)	none
N#Cc1c(N)n(C2OC(CO)C(O)C2O)c2ncnc(N)c12 (centres undefined)	TROY signal inh 62, TWEAK-Fn14 inh 101 (no result: PPC-1+TRAIL kill, HSP90 inh, Platelet DG rel)
COC(=O)C1=C(C)N(Cc2ccccc2)C(=NCC(C)C)N[C@H]1c1cccc(C(F)(F)F)c1	C8 TRAIL sens 56 (no result: PPC-1+TRAIL kill, HSP90 inh, Platelet DG rel)
COc1ccc(C(CC(=O)N2CCCC2)C(C)C)cc1 (centres undefined)	none (no result: PPC-1+TRAIL kill)
COCCN1C(=O)COc2ccccc2C1C(=O)NC1CCCC1 (centres undefined)	none (no result: PPC-1+TRAIL kill, HSP90 inh, Platelet DG rel)
O=C(Nc1sc2c(c1C(=O)O)CCCCC2)c1ccccc1	TWEAK-Fn14 inh 64
C/C(Cn1nnc([N+](=O)[O-])n1)=N\NC(=O)c1ccc(Cl)c(Cl)c1	none
C#CCOc1c(Cl)cc(/C=C2/C(=O)ON=C2C)cc1OC	TWEAK-Fn14 inh 63 (no result: PPC-1+TRAIL kill)
N#Cc1cc2nc(O)c(O)nc2cc1[N+](=O)[O-]	none (no result: PPC-1+TRAIL kill, HSP90 inh, Platelet DG rel)
O=C(C1=C[C@H](C2CC2)C[C@H](OCCCCO)O1)N1CCN(Cc2ccc3c(c2)OCO3)CC1	HSP90 inh 17
CCOP(=O)(OCC)C(NC(=O)C(F)(F)F)c1ccccc1 (centres undefined)	TROY signal inh 63
C=CCn1c(SCC(=O)c2cccs2)nc2sc(CC)cc2c1=O	TWEAK-Fn14 inh 78.9
O=C(NCc1ccc(F)cc1)Nc1ccccc1	none (no result: PPC-1+TRAIL kill)
O=C1C=CCCC1	none (no result: PPC-1+TRAIL kill, HSP90 inh, Platelet DG rel)
O=Cc1c[nH]c2cccc(OCc3ccccc3)c12	none (no result: PPC-1+TRAIL kill, HSP90 inh, Platelet DG rel)
CCO[C@@H]1OC(C(=O)NCc2nc3ccccc3[nH]2)=C[C@H](c2cn(C(C)=O)c3ccccc23)[C@H]1CCCO	HSP90 inh 16.1
Cc1cccnc1NC(=O)CCn1c(=O)oc2ccccc21	none (no result: PPC-1+TRAIL kill)
Oc1ccc(N=Nc2ccc3c(c2)OCCO3)c2ncccc12	TROY signal inh 59.9, TWEAK-Fn14 inh 82.5
COc1ccc(-c2nc(C)c(C(C)=O)n2O)cc1	none
CCCc1cc(=O)[nH]c(SCC(=O)Nc2sc(C(N)=O)c(C)c2C(=O)OCCOC)n1	C8 TRAIL sens 85 (no result: PPC-1+TRAIL kill, HSP90 inh, Platelet DG rel)
Cn1ccc2c(-c3cccc(C=O)c3F)cc3c(c21)C1CCC3C1 (centres undefined)	TROY signal inh 55, TWEAK-Fn14 inh 51 (no result: PPC-1+TRAIL kill, HSP90 inh, Platelet DG rel)
CCN1/C(=C\c2ccc3cc(C)ccc3[n+]2CC)Sc2cc(C)c(C)cc21	TWEAK-Fn14 inh 64.0
Cc1cc2c(cc1C)CSC(c1c(O)ccc3ccccc13)SC2	TWEAK-Fn14 inh 75.0
C=CC[C@]12C=C(OC)C(=O)C(OC)=C1O[C@@H](c1ccc3c(c1)OCO3)[C@H]2C	none (no result: PPC-1+TRAIL kill, HSP90 inh)
Cc1ccc(N2CC(C(=O)OCC(=O)Nc3ccc(F)cc3F)CC2=O)cc1 (centres undefined)	none (no result: PPC-1+TRAIL kill, HSP90 inh, Platelet DG rel)
COc1ccc(CNc2ncc(-c3ccc(F)cc3)n2C)c2ccccc12	TWEAK-Fn14 inh 57.6 (no result: PPC-1+TRAIL kill)
COCCCN1C(=O)C(CC(=O)NC2CCCC2)CC(C(=O)N(C(C)C)C(C)C)=C1C (centres undefined)	none (no result: PPC-1+TRAIL kill, HSP90 inh, Platelet DG rel)
c1ccc2c(-c3cccc4nccn34)cncc2c1	TWEAK-Fn14 inh 52 (no result: PPC-1+TRAIL kill, HSP90 inh, Platelet DG rel)
COc1ccccc1C(=O)NC(=S)Nc1ccc(N2CCOCC2)c(Cl)c1	TROY signal inh 52
O=S(=O)(c1cccc(-c2n[nH]c(=S)n2-c2ccc(OC(F)(F)F)cc2)c1)N1CCOCC1	none (no result: PPC-1+TRAIL kill, HSP90 inh, Platelet DG rel)
CSc1cc(-c2ccc(Cl)cc2)n(Cc2ccccc2)c(=O)c1C#N	C8 TRAIL sens 75.0
COC(=O)c1ccc(COC(=O)c2ccc(CS(=O)(=O)c3ccc(C)cc3)cc2)cc1	none
Cc1ccc2c(c1)C1CN(C)CCC1N2C(=O)c1cccc(S(=O)(=O)N(C)C)c1 (centres undefined)	TROY signal inh 66.9
COc1ccc(-c2coc3c(C(=O)Nc4cccc(NS(C)(=O)=O)c4)cccc23)c(C)c1	none (no result: PPC-1+TRAIL kill, HSP90 inh, Platelet DG rel)
Cc1c(C(=O)NCCC2=CCCCC2)oc2ccc(S(=O)(=O)N3CCOCC3)cc12	TWEAK-Fn14 inh 52 (no result: Platelet DG rel)
